# Key:
# Experiment in all cases: DAPPL (digital affinity profiling via proximity ligation, sequencing); 10 mM Tris-HCl pH 7.5, 50 mM NaCl, 1 mM DTT, 4% glycerol, room temperature, 30 min; GST-TFs on glutathione beads, 16-mer random dsDNA library, 0.1% formaldehyde crosslink after washing; high values mean tight binding
# [1] = biological target: T1, FEV (Homo sapiens, UniProt Q99581 1-238); details: protein: recombinant; tags: N-terminal GST; dsDNA, one strand shown
# T1 sequence: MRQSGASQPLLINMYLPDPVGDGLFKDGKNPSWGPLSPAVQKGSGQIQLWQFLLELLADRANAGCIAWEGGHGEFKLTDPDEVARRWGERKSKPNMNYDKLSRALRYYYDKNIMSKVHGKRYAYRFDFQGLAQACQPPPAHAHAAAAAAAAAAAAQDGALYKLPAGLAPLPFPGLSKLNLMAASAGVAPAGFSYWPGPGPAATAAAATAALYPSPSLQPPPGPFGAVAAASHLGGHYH
# Procedure, shortened: (§1)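 The binding signal reported is, for every hexamer, its read frequency for a factor over its read frequency for the tag-only sample. Reads came from pools of yeast-expressed, GST-fused human transcription factors on glutathione beads, barcoded with DNA and mixed with that sample, which were incubated with 200 nmole of a random double-stranded 16-mer DNA library in Tris/NaCl/DTT/glycerol buffer at room temperature for 30 min. After washing, the pools were crosslinked with 0.1% formaldehyde, proximity-ligated with BsaI/T4 ligase for 1 h at 37 °C, PCR-amplified and sequenced on an Illumina NextSeq500.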
# [2] = biological target: ETV5 (Homo sapiens, UniProt P41161 1-510); details: protein: recombinant; tags: N-terminal GST; dsDNA, one strand shown
# Sequence of ETV5 (P41161 whole entry): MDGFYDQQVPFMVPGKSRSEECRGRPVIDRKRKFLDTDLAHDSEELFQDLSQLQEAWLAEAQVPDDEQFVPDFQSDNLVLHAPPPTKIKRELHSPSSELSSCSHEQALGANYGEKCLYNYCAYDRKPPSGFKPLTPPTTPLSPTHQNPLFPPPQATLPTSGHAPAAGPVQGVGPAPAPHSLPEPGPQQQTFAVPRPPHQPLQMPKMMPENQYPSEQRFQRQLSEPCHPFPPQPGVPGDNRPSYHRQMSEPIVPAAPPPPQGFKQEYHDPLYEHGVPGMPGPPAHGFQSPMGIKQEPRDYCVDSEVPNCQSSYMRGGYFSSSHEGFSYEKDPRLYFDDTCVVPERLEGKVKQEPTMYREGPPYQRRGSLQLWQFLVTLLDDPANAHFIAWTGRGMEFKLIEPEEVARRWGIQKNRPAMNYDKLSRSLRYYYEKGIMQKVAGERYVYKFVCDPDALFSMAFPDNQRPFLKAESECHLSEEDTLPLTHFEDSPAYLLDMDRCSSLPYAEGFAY
# Procedure, shortened: as §1
# [3] = biological target: HSF1 (Homo sapiens, UniProt Q00613 1-529); details: protein: recombinant; tags: N-terminal GST; chain copies: 3; dsDNA, one strand shown
# Sequence of HSF1 (Q00613 whole entry): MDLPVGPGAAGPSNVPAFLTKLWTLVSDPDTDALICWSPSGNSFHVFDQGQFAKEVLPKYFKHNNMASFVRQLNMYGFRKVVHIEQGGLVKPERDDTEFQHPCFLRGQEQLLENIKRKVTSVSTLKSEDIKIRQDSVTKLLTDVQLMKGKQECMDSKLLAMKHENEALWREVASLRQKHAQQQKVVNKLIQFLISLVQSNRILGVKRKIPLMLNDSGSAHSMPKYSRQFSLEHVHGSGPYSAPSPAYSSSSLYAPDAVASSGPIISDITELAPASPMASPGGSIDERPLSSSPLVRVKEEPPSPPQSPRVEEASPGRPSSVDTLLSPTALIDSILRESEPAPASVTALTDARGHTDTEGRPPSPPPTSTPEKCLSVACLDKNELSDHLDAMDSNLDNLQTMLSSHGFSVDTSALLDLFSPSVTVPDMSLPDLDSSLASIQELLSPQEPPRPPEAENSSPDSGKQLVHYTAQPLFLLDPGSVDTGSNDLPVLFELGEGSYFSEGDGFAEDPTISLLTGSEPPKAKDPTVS
# Procedure, shortened: as §1
# [4] = biological target: T2, SPIC (Homo sapiens, UniProt Q8N5J4 1-248); details: protein: recombinant; tags: N-terminal GST; dsDNA, one strand shown
# T2 sequence: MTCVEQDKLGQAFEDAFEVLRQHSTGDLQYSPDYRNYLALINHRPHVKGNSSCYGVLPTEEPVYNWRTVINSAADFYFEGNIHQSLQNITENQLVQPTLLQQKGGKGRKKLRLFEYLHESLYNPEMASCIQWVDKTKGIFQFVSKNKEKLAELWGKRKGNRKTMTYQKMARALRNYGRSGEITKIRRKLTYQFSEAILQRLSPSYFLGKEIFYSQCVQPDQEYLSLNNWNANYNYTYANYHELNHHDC
# Procedure, shortened: as §1
# [5] = biological target: ELF4 (Homo sapiens, UniProt Q99607 1-663); details: protein: recombinant; tags: N-terminal GST; dsDNA, one strand shown
# Sequence of ELF4 (Q99607 whole entry): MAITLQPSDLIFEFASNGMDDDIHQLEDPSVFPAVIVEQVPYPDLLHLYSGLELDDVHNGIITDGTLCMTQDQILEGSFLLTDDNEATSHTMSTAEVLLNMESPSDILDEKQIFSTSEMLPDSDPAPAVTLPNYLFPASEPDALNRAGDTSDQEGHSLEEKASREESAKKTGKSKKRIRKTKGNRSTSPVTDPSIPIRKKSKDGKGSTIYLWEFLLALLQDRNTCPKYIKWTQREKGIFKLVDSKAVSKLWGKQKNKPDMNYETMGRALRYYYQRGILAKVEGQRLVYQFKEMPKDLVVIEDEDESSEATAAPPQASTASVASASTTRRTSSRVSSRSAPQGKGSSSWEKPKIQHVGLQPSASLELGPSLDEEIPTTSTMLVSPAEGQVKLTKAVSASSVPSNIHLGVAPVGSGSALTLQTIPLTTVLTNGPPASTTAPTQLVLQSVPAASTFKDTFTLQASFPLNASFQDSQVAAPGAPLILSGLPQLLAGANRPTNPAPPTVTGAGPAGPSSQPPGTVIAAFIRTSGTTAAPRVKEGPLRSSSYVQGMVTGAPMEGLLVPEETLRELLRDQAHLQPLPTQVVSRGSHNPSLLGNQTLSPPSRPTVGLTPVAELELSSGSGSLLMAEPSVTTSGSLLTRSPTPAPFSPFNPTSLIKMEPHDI
# Procedure, shortened: as §1
# [6] = biological target: T3, ELK4 (Homo sapiens, UniProt P28324-2 1-405); details: protein: recombinant; tags: N-terminal GST; dsDNA, one strand shown
# T3 sequence: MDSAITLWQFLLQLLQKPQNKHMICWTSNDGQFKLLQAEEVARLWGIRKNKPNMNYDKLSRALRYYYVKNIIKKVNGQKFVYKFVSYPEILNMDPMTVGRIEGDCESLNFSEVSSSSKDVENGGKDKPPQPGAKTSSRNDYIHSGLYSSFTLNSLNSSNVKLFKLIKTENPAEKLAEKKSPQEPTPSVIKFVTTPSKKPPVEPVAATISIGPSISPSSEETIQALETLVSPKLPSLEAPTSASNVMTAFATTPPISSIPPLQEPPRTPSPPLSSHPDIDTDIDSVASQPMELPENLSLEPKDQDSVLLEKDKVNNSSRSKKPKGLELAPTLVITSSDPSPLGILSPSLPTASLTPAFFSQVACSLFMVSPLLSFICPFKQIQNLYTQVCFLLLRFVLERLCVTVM
# Procedure, shortened: as §1
# [7] = biological target: T4, ETV2 (Homo sapiens, UniProt O00321 1-342); details: protein: recombinant; tags: N-terminal GST; dsDNA, one strand shown
# T4 sequence: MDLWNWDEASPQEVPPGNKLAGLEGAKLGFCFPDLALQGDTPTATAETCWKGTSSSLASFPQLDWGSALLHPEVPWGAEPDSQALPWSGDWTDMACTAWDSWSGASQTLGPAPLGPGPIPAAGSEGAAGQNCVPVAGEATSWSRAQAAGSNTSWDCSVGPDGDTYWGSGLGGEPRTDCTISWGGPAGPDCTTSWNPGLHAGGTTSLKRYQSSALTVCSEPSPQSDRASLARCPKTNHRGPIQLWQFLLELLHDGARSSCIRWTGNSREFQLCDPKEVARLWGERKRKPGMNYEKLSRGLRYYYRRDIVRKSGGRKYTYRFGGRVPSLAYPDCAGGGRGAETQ
# Procedure, shortened: as §1
# [8] = biological target: T5, ELF3 (Homo sapiens, UniProt P78545 1-371); details: protein: recombinant; tags: N-terminal GST; dsDNA, one strand shown
# T5 sequence: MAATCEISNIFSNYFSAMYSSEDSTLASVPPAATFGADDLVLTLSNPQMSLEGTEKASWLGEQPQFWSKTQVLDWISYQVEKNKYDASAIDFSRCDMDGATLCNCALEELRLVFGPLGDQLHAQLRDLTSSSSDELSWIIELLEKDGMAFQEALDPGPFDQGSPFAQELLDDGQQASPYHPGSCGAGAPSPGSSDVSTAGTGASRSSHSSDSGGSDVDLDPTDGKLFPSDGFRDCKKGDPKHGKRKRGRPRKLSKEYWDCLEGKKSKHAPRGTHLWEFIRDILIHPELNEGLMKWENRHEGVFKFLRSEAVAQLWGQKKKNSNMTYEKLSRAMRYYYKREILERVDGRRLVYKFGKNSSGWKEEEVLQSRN
# Procedure, shortened: as §1
# [9] = biological target: CRX (Homo sapiens, UniProt O43186 1-299); details: protein: recombinant; tags: N-terminal GST; dsDNA, one strand shown
# Sequence of CRX (O43186 whole entry): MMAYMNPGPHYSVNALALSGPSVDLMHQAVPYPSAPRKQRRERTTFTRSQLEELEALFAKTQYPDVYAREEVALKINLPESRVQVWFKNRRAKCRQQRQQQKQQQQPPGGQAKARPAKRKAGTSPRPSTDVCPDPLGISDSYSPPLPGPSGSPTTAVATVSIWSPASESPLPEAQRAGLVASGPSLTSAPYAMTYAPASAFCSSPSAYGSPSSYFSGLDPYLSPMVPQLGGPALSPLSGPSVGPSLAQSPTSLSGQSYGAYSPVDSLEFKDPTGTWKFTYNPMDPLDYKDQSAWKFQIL
# Procedure, shortened: as §1
# [10] = biological target: ETV1 (Homo sapiens, UniProt P50549 1-477); details: protein: recombinant; tags: N-terminal GST; dsDNA, one strand shown
# Sequence of ETV1 (P50549 whole entry): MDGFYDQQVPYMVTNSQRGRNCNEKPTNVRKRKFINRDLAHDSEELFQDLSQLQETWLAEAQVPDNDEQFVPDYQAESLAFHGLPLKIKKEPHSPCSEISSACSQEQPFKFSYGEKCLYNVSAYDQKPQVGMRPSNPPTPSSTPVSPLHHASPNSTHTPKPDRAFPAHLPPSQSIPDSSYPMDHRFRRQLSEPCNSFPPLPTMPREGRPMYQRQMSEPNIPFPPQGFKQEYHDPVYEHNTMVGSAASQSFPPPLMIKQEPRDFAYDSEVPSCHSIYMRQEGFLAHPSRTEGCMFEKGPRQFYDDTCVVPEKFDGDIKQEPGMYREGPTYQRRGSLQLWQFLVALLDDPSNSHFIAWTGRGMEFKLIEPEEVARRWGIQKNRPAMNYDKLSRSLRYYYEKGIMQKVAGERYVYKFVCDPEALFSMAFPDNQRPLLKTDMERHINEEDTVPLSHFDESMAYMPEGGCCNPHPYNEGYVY
# Procedure, shortened: as §1
sequence,measurement,setting,value
TCTCCA,binding signal,[1],"1.44 fold enrichment (6-mer frequency, TF over GST control)"
same,binding signal,[2],"1.39 fold enrichment (6-mer frequency, TF over GST control)"
same,binding signal,[3],"1.91 fold enrichment (6-mer frequency, TF over GST control)"
same,binding signal,[4],"1.36 fold enrichment (6-mer frequency, TF over GST control)"
same,binding signal,[5],"1.42 fold enrichment (6-mer frequency, TF over GST control)"
same,binding signal,[6],"1.69 fold enrichment (6-mer frequency, TF over GST control)"
same,binding signal,[7],"1.55 fold enrichment (6-mer frequency, TF over GST control)"
same,binding signal,[8],"1.29 fold enrichment (6-mer frequency, TF over GST control)"
same,binding signal,[9],"1.52 fold enrichment (6-mer frequency, TF over GST control)"
same,binding signal,[10],"1.38 fold enrichment (6-mer frequency, TF over GST control)"

# From article PMC7862700, “An all-to-all approach to the identification of sequence-specific readers for epigenetic DNA modifications on cytosine”
